GLP1R cytotox: cytotoxicity counter-screen for GLP-1 receptor inverse agonists; HEK293 cAMP-luciferase reporter cells, luminescence, 24 h; Potency, µM (top dose mostly 38.3 µM), without a hit: at the highest dose activity change, negative = inhibition, usual class: inhibitors; AID 624418; actives 0.13% (n = 410,000);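 note: loss of luciferase light is scored as toxicity; % is set by controls: 0 for no effect and ±100 for the full control effect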
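Here, cytotoxicity is scored as loss of luminescence. The MLSMR collection was tested on cells seeded in medium containing 10% Nu serum, with a 24 hr compound exposure preceded by 12 hours of culture.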
GLP-1R agonist: GLP-1 receptor (human) agonism; P43220; HEK293 GLP-1R CRE-luciferase, luminescence, 4-6 h; cells express a hypersensitive GLP-1R form; Potency, µM (highest dose often 45.6 µM), without a hit: at the highest dose activation, hits mostly activators; actives 0.007% (n = 380,000); AID 624172; note: % of control where 0% means no effect
Target sequence (P43220 whole entry, looked up): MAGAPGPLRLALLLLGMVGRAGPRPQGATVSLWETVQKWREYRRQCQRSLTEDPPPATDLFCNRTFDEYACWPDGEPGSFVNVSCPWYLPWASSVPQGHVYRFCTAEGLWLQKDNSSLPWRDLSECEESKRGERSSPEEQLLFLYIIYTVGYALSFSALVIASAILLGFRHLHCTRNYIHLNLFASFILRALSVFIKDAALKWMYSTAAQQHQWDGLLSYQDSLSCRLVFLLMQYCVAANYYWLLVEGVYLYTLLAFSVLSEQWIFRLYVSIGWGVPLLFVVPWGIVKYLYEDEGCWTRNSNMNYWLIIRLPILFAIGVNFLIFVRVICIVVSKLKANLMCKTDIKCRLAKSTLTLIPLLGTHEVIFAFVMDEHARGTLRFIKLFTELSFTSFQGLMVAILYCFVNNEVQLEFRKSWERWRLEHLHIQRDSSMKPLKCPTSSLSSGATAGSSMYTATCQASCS
GLP1R inv ag: inverse agonists of human GLP-1 receptor. HEK293 GLP-1R CRE-luciferase, luminescence, 24 h; GLP-1R form is constitutively active. Potency, µM (top dose mostly 38.3 µM), for inactives: at the highest dose activity change, negative = inhibition, most hits filed as inhibitors. actives 1.6% (n = 410,000). AID 624417; note: % is set by controls: 0 for no effect and ±100 for the full control effect; nearly all actives have a fitted effect of over 55% in size
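Readout was luciferase luminescence, measured 12 min after detection reagent at room temperature. Beforehand, GLP-1R reporter HEK293 cells had sat 12 h, then received compounds for 24 hr at 37 deg C.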
PTHR1 ag: PTHR1 (human) receptor agonism | actives 0.075% (n = 410,000) | Potency, µM (titrated, usually from 115 µM), without a hit: at the highest dose activation, most hits filed as activators | HEK293 GP2 PTHR1 cells, GloSensor cAMP luminescence, 1 h; note: nearly all actives have a fitted effect of over 55% in size
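HEK-293-derived GP2 cells expressing PTHR1 and a GloSensor cAMP reporter, 3,000/well, plated overnight, given luciferin plus IBMX (each 0.5 mM as added) for 1 h at 37 °C, then compound for 1 h at 37 °C. Luminescence was read after 15 min at room temperature.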
Numbers without * were called inactive; i = inactive; ? = inconclusive; . = no result given; ! = not active in a repeat; [ ] = another dose, or the depositor's remark. Only some compounds are listed: those with a hit (about 1.7% of all), similar ones and a draw of the others. Calls come from the whole dose curve; as a rule, active = well fitted curve in the direction sought with a large enough effect; inconclusive = small, poorly fitted or top-dose-only effect, or another doubt; inactive = no such curve, though single readings can be large; an effect the other way counts as inactive or inconclusive. Potency is the fitted concentration of half-maximal effect.

SMILES | GLP1R cytotox | GLP-1R agonist | GLP1R inv ag | PTHR1 ag
COc1ccc(OC)c(NC(=S)N(CCc2c(C)[nH]c3ccc(C)cc23)Cc2cccs2)c1 | 6.4% | -2.6% | 11.2µM* | -2.9%
CCn1c(CN2CCCCC2)nc2cc(NC(=O)c3cccc([N+](=O)[O-])c3)ccc21 | -12.2% | . | ? | -13.2%
CC(C)(C)OC(=O)N1CCC[C@H]1c1nnc(SCc2c(F)cccc2Cl)o1 | -12.4% | 15.3% | 8.91µM* | -21.8%
Cc1nn(Cc2c(Cl)cccc2Cl)c(C)c1NC(=O)CCCn1nc([N+](=O)[O-])c(Cl)c1C | -3.0% | 9.2% | 2.51µM* | -11.7%
COc1ccc2c(c1)c1c(c(=O)n(-c3ccc(C)cc3)c(=O)n1CC(=O)Nc1cc(C)ccc1C)n2C | -7.0% | 0.8% | -4.8% | ?
CCCC(=O)N1CCN(c2nc3ccc(F)cc3s2)CC1 | 4.2% | . | ? | -35.4%
CO/N=C(/C(=O)N[C@@H]1C(=O)N2C(C(=O)O)=C(CSC(=O)c3ccco3)CSC12)c1csc(N)n1 (some centres undefined) | . | 2.3% | . | .
CC(C)(C)OC(=O)N(CCc1ccccc1)Cc1ccccc1OCc1cccc(NC(=O)C2CC2)c1 | -3.0% | 0.1% | ? | -11.8%
CN1C(=O)c2ccccc2Sc2ccc(NC(=O)NCc3cccc(Cl)c3)cc21 | -26.5% | . | ? | -38.3%
S=C(Nc1ccc(Nc2ccccc2)cc1)Nc1ccccn1 | ? | 13.5% | 2.24µM* | -31.4%
O=S(=O)(c1ccc(-c2csc(=Nc3ccc(OC(F)(F)Cl)cc3)n2CCCO)cc1)N1CCCC1 | -26.8% | . | 10µM* | -96.8%
C=C(C)COc1ccc(-c2ncnc(C(F)(F)F)c2-c2ccccc2)c(O)c1 | 1.3% | 12.8% | 2.82µM* | -34.1%
CCCCN1C(C(=O)c2ccccc2)=C(OC(=O)CC)c2ccccc2S1(=O)=O | -29.9% | . | ? | -93.0%
COc1cc(-c2nc3ccc(Cl)cn3c2Nc2ccc3c(c2)OCO3)ccc1O | 0.0% | . | ? | i
COc1ccc(CCn2c(C3CCCCC3)nc3c(c(=O)c4ccccc4n3C)c2=O)cc1 | 5.01µM* | 8.1% | ? | -28.5%
O=C(Cn1cc(C(=O)C2CC2)c2ccccc21)NCc1ccc2c(c1)OCO2 | -23.2% | -0.4% | 6.31µM* | i
COc1cc([N+](=O)[O-])ccc1NC(=O)N1CCC2(CC1)Nc1cc(F)ccc1-n1cccc12 | -21.2% | . | 11.2µM* | -18.8%
COc1cc(C=O)ccc1OCCCOc1ccccc1C(=O)O | 20.9% | -3.6% | 2.24µM* | -24.1%[57.5 µM]
COc1ccc(S(=O)(=O)Nc2cccc(-c3ccc(N4CCC(C)CC4)nn3)c2)cc1OC | 0.3% | . | ? | -90.0%
CCCCNC(=S)NNC(=O)CCn1nc(C)c(Br)c1C | 5.62µM* | 8.0% | 0.0% | i
Cc1ccc(C)c2[nH]c(=O)c(C(c3nnnn3Cc3ccco3)N3CCc4ccccc4C3)cc12 (centres undefined) | -13.7% | -0.9% | 10µM* | -9.7%[57.5 µM]
CC1(C)C2CCC1(C)C(NC(=O)/C=C/c1ccccc1)C2 (centres undefined) | -9.9% | 4.2% | 7.08µM* | -24.0%
CCc1ccc(NC(=O)NCC2CCN(Cc3cccc(Cl)c3)CC2)cc1 | -18.4% | -7.6% | 12.6µM* | i
O=C(Nc1cc(C(F)(F)F)ccc1Cl)C(Sc1ccccn1)c1ccccc1 (centres undefined) | 10.6% | -6.2% | 8.91µM* | -10.8%
CC(C)n1cc(/C=N/Nc2ccc(C(=O)O)cc2)c2ccccc21 | 3.3% | -5.1% | -48.4% | -5.8%
SMILES | GLP1R cytotox | GLP-1R agonist | GLP1R inv ag | PTHR1 ag
O=C(NCCCCc1ccccc1)c1cccc(NC(=O)C2CCC2)c1 | 14.1% | 7.5% | 13.5% | i
CC(C)c1ccccc1NC(=O)COC(=O)c1c2c(nc3ccccc13)CCN(Cc1ccccc1)C2 | 5.0% | 0.2% | 10µM* | i
COc1ccc(-c2nc(-c3ccccc3)c(-c3cc([N+](=O)[O-])ccc3C)[nH]2)cc1OC | -4.1% | 5.4% | 5.62µM* | i
Cc1ccc2c(c1)c1c(n2CC(O)Cn2ccnc2C)C(=O)CCC1 (centres undefined) | 1.5% | -2.6% | ? | i
Cc1ccc(NC(=O)NCC2CCN(Cc3cccc(Cl)c3)CC2)cc1Cl | ? | 2.5% | 2.24µM* | -7.6%
CC(=O)CSc1nnc2c3ccccc3nc(C(C)(C)C)n12 | -1.1% | 11.7% | 8.7% | -17.9%
CCCCC(O)(c1ccc(F)cc1)C(CN1CCOCC1)c1ccc(Cl)cc1 (centres undefined) | -17.0% | -1.2% | 2.82µM* | -4.4%
N[C@@H](C(=O)N[C@H]1C(=O)N2C(C(=O)O)=C(Cl)CC[C@H]12)c1ccccc1 | . | -2.7% | . | .
C=CCC[C@H](Cc1ccc(F)cc1)C(=O)OC[C@@H](NC(=O)[C@@H](CC=C)CC(=O)N[C@@H](CO)Cc1ccccc1)C(C)(C)C | ? | -3.9% | ? | -2.2%
Cc1ccc(C2=NC(c3ccccc3)=Nc3ccc(Cl)cc3N2)cc1 | -14.2% | . | -29.7% | -3.6%
COc1ccc(-c2cc(=S)ss2)cc1 | . | 25.9% | . | .
O=C(c1cccc(Cl)c1)N(Cc1ccco1)Cc1ccccc1Cl | -7.5% | . | 10µM* | -72.0%
CN1CCN(c2ccc(NC(=O)c3ccc(-c4ccc(Cl)cc4)o3)cc2)CC1 | ? | 26.7% | 3.98µM* | -15.1%
CCOC(=O)c1cnc2ccc(OCC)cc2c1N1CCN(c2ccccc2)CC1 | -23.5% | 0.4% | 8.91µM* | -0.6%[57.5 µM]
O=C1OC(c2ccccc2)(c2ccccc2)c2ccccc21 | 17.2% | 11.7% | 7.94µM* | -33.3%
Cc1occc1-c1nnc(SCC(=O)Nc2ccccc2)n1CCc1ccccc1 | -14.4% | 0.9% | 11.2µM* | i
NC[C@@H]1O[C@@H](O[C@H]2[C@@H](O)[C@H](O[C@@H]3[C@@H](O)[C@@H](N)C[C@H](N)[C@H]3O[C@H]3O[C@H](CN)[C@@H](O)[C@@H](O)[C@H]3N)O[C@H]2CO)[C@H](N)[C@@H](O)[C@@H]1O | . | -2.3% | . | .
CCC(Sc1nc2c(sc3ccccc32)c(=O)n1CCc1ccc(OC)c(OC)c1)C(=O)N(CC)CC (centres undefined) | -4.2% | -6.0% | -9.1% | -15.2%
CN(C)CC/C=C1/c2cc(F)ccc2Sc2ccc(Cl)cc21 | ? | 5.8% | 10µM* | -3.2%
Cc1ccc(NC(=O)c2nnn(Cc3cccc(C(F)(F)F)c3)c2N)c(C)c1 | 0.4% | . | ? | -16.7%
CCCSc1cc(N2CCN(C)CC2)nc(-c2ccc(OC)cc2)n1 | -0.9% | 2.5% | 8.91µM* | ?
CC(C)(C)OC(=O)N(Cc1ccccc1)Cc1ccccc1OCc1cccc(NC(=O)c2ccccc2)c1 | 0.9% | -4.3% | ? | i
CC(C)c1ccc(NC(=O)C(c2ccccc2)N(C)C(=O)CCc2c[nH]c3ccccc23)cc1 (centres undefined) | -1.7% | -0.5% | 10µM* | -3.3%
O=C(c1ccccc1)c1ccc(N2CCN(C(=O)c3cccc(F)c3F)CC2)c(F)c1 | 0.1% | 1.8% | 10µM* | -41.7%
CCOC(=O)C1CCN(c2nc3ccccc3nc2C(C#N)C(=O)OCCOC)CC1 (centres undefined) | 0.8% | 9.0% | -20.7% | -0.4%[57.5 µM]
CC(OC(=O)c1oc2ccccc2c1COc1ccccc1)C(=O)NC(N)=O (centres undefined) | -0.2% | 22.0% | -20.8% | 25.4%
CCOC(=O)c1ccc(NC(=O)C2(c3ccc(OC)cc3)CCCC2)cc1 | -15.6% | 1.9% | 5.01µM* | -25.1%[57.5 µM]

Screening results deposited in PubChem by National Center for Advancing Translational Sciences (NCATS).
